Assay results from PubChem BioAssay (NCATS).
Inconclusive results are not listed. The source made the active and inactive calls. Calls come from the whole dose curve; as a rule, active = well fitted inhibition curve with a large enough effect; inconclusive = small, poorly fitted or top-dose-only effect; inactive = flat fitted curve, though single readings scatter.

Columns and labels:
[1] = qHTS profiling for inhibitors of Plasmodium falciparum proliferation (AID 504749); note: nearly all actives have a fitted effect of over 60% in size;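 for activity, negative = inhibition: 0% = DMSO vehicle and full inhibition = artemisinin control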; details: P. falciparum in erythrocytes, SYBR Green DNA, 72 h
How it was run: (§1)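 SYBR Green fluorescence (ex 485 nm, em 535 nm) reports parasite DNA after 72 h compound exposure of infected red cells at 0.3% parasitemia, 2.5% hematocrit; signal normalized to 0.29 uM artemisinin and vehicle wells.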

3D7 = assay: as above; details: P. falciparum in erythrocytes, SYBR Green DNA, 72 h; series mostly up to 28.7 µM
How it was run: as §1

AS120 = assay: as above; details: P. falciparum in erythrocytes, SYBR Green DNA, 72 h; series mostly up to 28.7 µM
How it was run: as §1

ATS95 = assay: as above; details: P. falciparum in erythrocytes, SYBR Green DNA, 72 h; series mostly up to 28.7 µM
How it was run: as §1

C2A = assay: as above; details: P. falciparum in erythrocytes, SYBR Green DNA, 72 h; series mostly up to 28.7 µM
How it was run: as §1

CP185 = assay: as above; details: P. falciparum in erythrocytes, SYBR Green DNA, 72 h; series mostly up to 28.7 µM
How it was run: as §1

CP191 = assay: as above; details: P. falciparum in erythrocytes, SYBR Green DNA, 72 h; series mostly up to 28.7 µM
How it was run: as §1

CP192 = assay: as above; details: P. falciparum in erythrocytes, SYBR Green DNA, 72 h; series mostly up to 28.7 µM
How it was run: as §1

CP194 = assay: as above; details: P. falciparum in erythrocytes, SYBR Green DNA, 72 h; series mostly up to 28.7 µM
How it was run: as §1

CP201 = assay: as above; details: P. falciparum in erythrocytes, SYBR Green DNA, 72 h; series mostly up to 28.7 µM
How it was run: as §1

CP211 = assay: as above; details: P. falciparum in erythrocytes, SYBR Green DNA, 72 h; series mostly up to 28.7 µM
How it was run: as §1

CP215 = assay: as above; details: P. falciparum in erythrocytes, SYBR Green DNA, 72 h; series mostly up to 28.7 µM
How it was run: as §1

CP217 = assay: as above; details: P. falciparum in erythrocytes, SYBR Green DNA, 72 h; series mostly up to 28.7 µM
How it was run: as §1

CP238 = assay: as above; details: P. falciparum in erythrocytes, SYBR Green DNA, 72 h; series mostly up to 28.7 µM
How it was run: as §1

AA1029 = assay: as above; details: P. falciparum in erythrocytes, SYBR Green DNA, 72 h; series mostly up to 28.7 µM
How it was run: as §1

7G8 = assay: as above; details: P. falciparum in erythrocytes, SYBR Green DNA, 72 h; series mostly up to 28.7 µM
How it was run: as §1

ATS189 = assay: as above; details: P. falciparum in erythrocytes, SYBR Green DNA, 72 h; series mostly up to 28.7 µM
How it was run: as §1

CP203 = assay: as above; details: P. falciparum in erythrocytes, SYBR Green DNA, 72 h; series mostly up to 28.7 µM
How it was run: as §1

CP237 = assay: as above; details: P. falciparum in erythrocytes, SYBR Green DNA, 72 h; series mostly up to 28.7 µM
How it was run: as §1

[2] = at 28.7 µM (top of the series), parasite line A
[3] = at 28.7 µM (top of the series), parasite line B
[4] = at 12.8 µM (top of the series), parasite line A
[5] = at 12.8 µM (top of the series), parasite line B
Potency is the fitted concentration of half-maximal effect.

CCN1CC(CCN2CCOCC2)C(c2ccccc2)(c2ccccc2)C1=O (configuration not stated)
inactive: activity, negative = inhibition [1, 2] 10.7% | activity, negative = inhibition [1, 3] -5.11% | Potency (3D7) | Potency (AS120) | Potency (ATS95) | Potency (C2A) | Potency (CP185) | outcome (CP191) | outcome (CP192) | outcome (CP194) | outcome (CP201) | outcome (CP211) | Potency (CP215) | outcome (CP217) | Potency (CP238)

O=C1C(c2[nH]c3ccccc3c2O)=Nc2ccccc21
inactive: Potency (AA1029) | Potency (ATS95) | Potency (CP185) | outcome (CP192) | outcome (CP194) | outcome (CP201) | Potency (CP238)

COc1nccnc1NS(=O)(=O)c1ccc(N)cc1
inactive: activity, negative = inhibition [1, 2] 0.889% | activity, negative = inhibition [1, 3] -0.327% | Potency (7G8) | Potency (AA1029) | Potency (AS120) | Potency (ATS189) | Potency (ATS95) | Potency (C2A) | Potency (CP185) | outcome (CP191) | outcome (CP192) | outcome (CP194) | outcome (CP201) | Potency (CP203) | outcome (CP211) | outcome (CP217) | Potency (CP237) | Potency (CP238)

Cc1cc(O)cc(C)c1Cl
inactive: activity, negative = inhibition [1, 2] -2.51% | activity, negative = inhibition [1, 3] -4.56% | Potency (3D7) | Potency (AA1029) | Potency (AS120) | Potency (C2A) | Potency (CP185) | outcome (CP192) | outcome (CP194) | outcome (CP201) | Potency (CP203) | outcome (CP211) | Potency (CP215) | outcome (CP217) | Potency (CP237) | Potency (CP238)
active: Potency (7G8) 10 µM

Cc1cc(OI)c(C(C)C)cc1-c1cc(C(C)C)c(OI)cc1C
active: Potency (7G8) 7.94 µM
inactive: Potency (CP185) | outcome (CP194) | outcome (CP201) | Potency (CP203) | outcome (CP211) | Potency (CP237)

COc1ccc2cc(CCC(C)=O)ccc2c1
inactive: activity, negative = inhibition [1, 4] 8.55% | activity, negative = inhibition [1, 5] 1.23% | Potency (3D7) | Potency (7G8) | Potency (AA1029) | Potency (ATS189) | Potency (ATS95) | Potency (C2A) | Potency (CP185) | outcome (CP191) | outcome (CP192) | outcome (CP194) | outcome (CP201) | Potency (CP203) | outcome (CP211) | Potency (CP215) | outcome (CP217) | Potency (CP237) | Potency (CP238)

C[C@H]1COc2c(C3(N)CC3)c(F)cc3c(=O)c(C(=O)O)cn1c23
inactive: activity, negative = inhibition [1, 2] -1.84% | activity, negative = inhibition [1, 3] -23.2% | Potency (7G8) | Potency (AA1029) | Potency (AS120) | Potency (ATS189) | Potency (ATS95) | Potency (C2A) | Potency (CP185) | outcome (CP191) | outcome (CP192) | outcome (CP194) | outcome (CP201) | Potency (CP203) | outcome (CP211) | Potency (CP215) | outcome (CP217) | Potency (CP237) | Potency (CP238)

NCc1ccc(S(N)(=O)=O)cc1
inactive: activity, negative = inhibition [1, 4] 6.73% | activity, negative = inhibition [1, 5] 11% | Potency (3D7) | Potency (AA1029) | Potency (AS120) | Potency (ATS95) | Potency (C2A) | Potency (CP185) | outcome (CP191) | outcome (CP192) | outcome (CP194) | outcome (CP201) | Potency (CP203) | outcome (CP211) | Potency (CP215) | outcome (CP217) | Potency (CP237) | Potency (CP238)

O=C(c1ccccc1)C(O)c1ccccc1 (configuration not stated)
inactive: activity, negative = inhibition [1, 3] -14.9% | Potency (3D7) | Potency (7G8) | Potency (AA1029) | Potency (AS120) | Potency (ATS189) | Potency (ATS95) | Potency (C2A) | Potency (CP185) | outcome (CP191) | outcome (CP192) | outcome (CP194) | outcome (CP201) | Potency (CP203) | outcome (CP211) | Potency (CP215) | outcome (CP217) | Potency (CP237) | Potency (CP238)

Nc1ccc(S(=O)(=O)c2ccc(N)cc2)cc1
inactive: activity, negative = inhibition [1, 2] 2.8% | activity, negative = inhibition [1, 3] 7.07% | Potency (3D7) | Potency (AA1029) | Potency (AS120) | Potency (ATS189) | Potency (ATS95) | Potency (C2A) | Potency (CP185) | outcome (CP191) | outcome (CP192) | outcome (CP194) | outcome (CP201) | Potency (CP203) | outcome (CP211) | Potency (CP215) | outcome (CP217) | Potency (CP237) | Potency (CP238)

Cc1cc(C)c(NC(=O)CN(CC(=O)O)CC(=O)O)c(C)c1Br
inactive: Potency (3D7) | Potency (7G8) | outcome (CP192) | outcome (CP194) | outcome (CP201) | Potency (CP203) | outcome (CP211) | Potency (CP215) | Potency (CP237)

CCCCCCCCCCC(CO)CCCCCCCC (configuration not stated)
inactive: activity, negative = inhibition [1, 2] -1.63% | activity, negative = inhibition [1, 3] 6.03% | Potency (3D7) | Potency (AA1029) | Potency (AS120) | Potency (ATS189) | Potency (ATS95) | Potency (C2A) | Potency (CP185) | outcome (CP191) | outcome (CP192) | outcome (CP194) | outcome (CP201) | Potency (CP203) | outcome (CP211) | Potency (CP215) | outcome (CP217) | Potency (CP237) | Potency (CP238)

O=C1c2ccccc2S(=O)(=O)N1CCCCN1CCN(c2ncccn2)CC1
inactive: activity, negative = inhibition [1, 2] -16.2% | activity, negative = inhibition [1, 3] 25.9% | Potency (3D7) | Potency (AA1029) | Potency (AS120) | Potency (ATS189) | Potency (ATS95) | Potency (C2A) | Potency (CP185) | outcome (CP191) | outcome (CP192) | outcome (CP194) | outcome (CP201) | Potency (CP203) | outcome (CP211) | Potency (CP215) | outcome (CP217) | Potency (CP237) | Potency (CP238)

CC(=O)Oc1cccc(O)c1
inactive: activity, negative = inhibition [1, 2] 4.48% | activity, negative = inhibition [1, 3] 12.6% | Potency (3D7) | Potency (AA1029) | Potency (AS120) | Potency (ATS189) | Potency (ATS95) | Potency (C2A) | Potency (CP185) | outcome (CP191) | outcome (CP192) | outcome (CP194) | outcome (CP201) | Potency (CP203) | outcome (CP211) | Potency (CP215) | outcome (CP217) | Potency (CP237) | Potency (CP238)

CN(C/C=C/C#CC(C)(C)C)Cc1cccc2ccccc12
inactive: activity, negative = inhibition [1, 2] -1.32% | activity, negative = inhibition [1, 3] -6.19% | Potency (3D7) | Potency (AA1029) | Potency (AS120) | Potency (ATS189) | Potency (ATS95) | Potency (C2A) | Potency (CP185) | outcome (CP191) | outcome (CP192) | outcome (CP194) | outcome (CP201) | Potency (CP203) | outcome (CP211) | Potency (CP215) | outcome (CP217) | Potency (CP238)
